Shown are actives, neighbours in structure and some others; about 2.3% of the full set was active somewhere.
Tau fibril FP: tau fibrillization inhibition (FP). K18 P301L tau heparin fibrillization, Alexa594 FP, 6 h. Potency, µM (series often up to 57.7 µM), without a hit: at the top dose activity, negative = inhibition, most hits filed as inhibitors. 0.39% of 280,000 active; note: potency is the fitted concentration of half-maximal effect; nearly all actives have a fitted effect of over 55% in size
Target sequence (P10636 561-689 P618L limits assumed): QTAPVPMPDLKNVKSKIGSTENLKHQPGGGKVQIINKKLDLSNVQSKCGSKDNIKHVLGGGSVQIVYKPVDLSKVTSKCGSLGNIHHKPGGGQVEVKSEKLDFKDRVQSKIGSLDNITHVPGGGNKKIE
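Steps: dispense K18 P301L tau (15 uM plus 0.24 uM Alexa 594 tracer, final) in pH 7 sodium acetate; add compound; add heparin (20 uM final); incubate 6 hr, 37 C; add ThT (30 uM final); after 1 hr ambient, read FP.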
Tau fluor counter: counter-screen for tau fibril formation inhibitors; tau K18 P301L Alexa594 fluorescence, heparin fibrillization; Potency, µM (titrated, usually from 57.7 µM), for the others: at the top dose activity change, negative = decrease; 0.93% of 280,000 active; AID 1463; note: potency is the fitted concentration of half-maximal effect; nearly all actives have a fitted effect of over 55% in size
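Human tau K18 P301L (15 uM unlabeled, 0.24 uM Alexa 594-labeled) in 100 mM sodium acetate pH 7 with 20 uM heparin, 6 hr at 37 C. ThT 30 uM added, 1 hr ambient; Alexa 594 FP and total fluorescence read at 555/632 nm.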
Coupling enz: inhibits coupling enzyme system, counter-screen for aldolase hits; coupling enzyme system counterscreen, AmpLite Red fluorescence; activity change, negative = inhibition, % at 58.2 µM, hits read low; 0.67% of 290,000 active; AID 2472; in the data active = activity change below about -30%
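Coupling enzymes only (glyceraldehyde-3-phosphate) + compound, at 57.5 uM final, 10 min RT; add substrate/coupling/AmpLite Red mix, 20 min RT; fluorescence ex 525/em 598 nm. Actives flag coupling-system interference.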
Tau ThT inhib: inhibitors of human tau fibril formation, thioflavin T binding. P10636. recombinant tau K18 P301L (four-repeat tau fragment), heparin-induced fibrillization, ThT fluorescence. Potency, µM (top dose mostly 57.4 µM), inactives show at the top dose activity, negative = inhibition, most hits filed as inhibitors. 2.1% of 270,000 active. AID 1460; note: potency is the fitted concentration of half-maximal effect; nearly all actives have a fitted effect of over 55% in size
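Aggregation was driven by heparin (20 uM final) acting on recombinant tau […] bearing P301L in 100 mM sodium acetate pH 7; fibrils were detected with Thioflavin T.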
USP1 inh: USP1/UAF1 (human) deubiquitinase inhibition | O94782 | Potency, µM (doses to about 57.1 µM), without a hit: at the highest dose activity change, negative = inhibition, most hits filed as inhibitors | recombinant USP1/UAF1, Ub-Rhodamine cleavage fluorescence | 0.23% of 390,000 active; note: potency is the fitted concentration of half-maximal effect; nearly all actives have a fitted effect of over 60% in size
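1 nM enzyme complex + cpd, 15 min RT; start with Ub-Rho 150nM final; kinetic fluorescence ex 480/em 540, 6 reads q60 s. Buffer 50mM HEPES pH 7.8, 0.5mM EDTA, 0.1 mg/ml BSA, 1mM TCEP, 0.01% Tween-20.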
An asterisk follows results filed as active; ? = inconclusive; nt = no result shown; [ ] = remark or other dose. Unless noted, calls come from the whole dose curve; as a rule, active = well fitted curve in the direction sought with a large enough effect; inconclusive = small, poorly fitted or top-dose-only effect, or another doubt; inactive = no such curve, though single readings can be large; an effect the other way counts as inactive or inconclusive. % is set by controls: 0 for no effect and ±100 for the full control effect.

SMILES	Tau fibril FP	Tau fluor counter	Coupling enz	Tau ThT inhib	USP1 inh
CC(=O)c1ccc(NC(=O)CN2CCN(CC(=O)Nc3ccc(C(C)=O)cc3)CC2)cc1	nt	nt	-1	nt	-6%
CCCCCCN1C=CC=C/C1=C\C=C(C#N)C#N	?	?	0	16µM*	?
O=C(NCC(c1cccnc1)N1CCc2ccccc2C1)C(=O)Nc1ccc(F)cc1F (configuration not stated)	-4%	-18%	nt	?	-2%
Nc1ccc(O)c2c1C(=O)c1ccccc1C2=O	5%	-2%	4	1%	-22%
CCN(CC)c1cc(Cl)c2nonc2c1N	-2%	-1%	-25	-5%	-2%
O=C1CCCC(O)=C1N=Nc1ccc(Cl)c(Cl)c1	7%	-10%	0	?	-18%
COc1ccc(Cl)cc1NS(=O)(=O)c1c(C)[nH]c(=O)[nH]c1=O	?	?	1	28µM*	-14%
CC1CN(C2=Nc3cccc4cccc2c34)CC(C)O1 (configuration not stated)	-3%	3%	-46*	-3%	?
CCOC(=O)C1CCN(c2ncnc3c2nnn3C)CC1	-12%	-7%	nt	-9%	?
Cc1nnc(N/N=C/c2ccc(Br)cc2)n1N	nt	nt	0	nt	-9%
Cc1cccc(C(=O)Nc2cccc(OCc3cc(=O)n4c(C)csc4n3)c2)c1	-12%	-24%	nt	7%	-31%
O=[N+]([O-])c1ccc(Cl)c(-c2ccc(/C=N/n3cnnc3)o2)c1	nt	nt	1	nt	-28%
Cc1ccc(-c2nnc(Nc3ccc(O)cc3)c3ccccc23)cc1S(=O)(=O)N1CCCCC1	17%	4.5µM*[quencher]	nt	-2%	-22%
CCOC(=O)Cn1c(=O)n(CC2CCCO2)c2nc(-c3ccccc3F)nc(C(N)=O)c21 (configuration not stated)	0%	2%	nt	6%	-22%
C=CC1=C2C=C(C3CC3)N(C3CCCC3)C=C2C(=O)C(C)(OC(=O)c2ccco2)C1=O (configuration not stated)	0%[11.6 µM]	-3%[11.6 µM]	-42*	-6%[11.5 µM]	nt
COc1ccc(OC)c(CNS(=O)(=O)c2ccc3[nH]c4c(c3c2)CCCCC4)c1	10%	?	nt	-13%	-15%
CCN1/C(=C/c2ccc3cc(C)ccc3[n+]2CC)Sc2ccccc21	?	14%	6	18µM*	-23%
COc1cccc(NC(=O)CSc2nc3ccc(NC(=O)c4cccs4)cc3s2)c1	7.9µM*	7.1µM*[quencher]	nt	0%	?
C[C@H]1COc2c(N3CCN(C)CC3)c(F)cc3c(=O)c(C(=O)NCc4ccco4)cn1c23	-6%	-5%	3	-3%	nt
Cc1cc(C=C2C(=O)c3ccccc3C2=O)c(C)n1-c1ccc(C(=O)O)cc1	-2%	0%	-25	14µM*	-23%
O=c1/c(=C/c2ccc(O)c([N+](=O)[O-])c2)sc2nc3ccccc3n12	2%	-20%	3	2µM*	-19%
CCOC(=O)CCN1C(=O)[C@H]2[C@H]3[C@H](O)[C@H](O)C/C(=N/OCc4ccccc4)[C@H]3CC[C@@H]2C1=O	6%[11.6 µM]	?	1	?	nt
COc1ccc(C=C2C(=O)c3ccccc3C2=O)cc1O	-6%	-30%	2	8.9µM*	?
O=C(O)c1cccnc1Cl	-2%	-2%	3	-2%	-25%
Cc1ccc(Cl)cc1NC(=O)N1CCc2cc(S(=O)(=O)N3CCC(C)CC3)ccc21	-14%	-7%	nt	2%	-24%
SMILES	Tau fibril FP	Tau fluor counter	Coupling enz	Tau ThT inhib	USP1 inh
Cc1cccc(S(=O)(=O)Nc2ccc(C)c3c2OC(C)(C)C3)c1	-2%	-17%	-44*	-11%	-15%
COc1cc(N=C2C(=O)N3c4c(cccc42)C(C)=CC3(C)C)cc(OC)c1	-4%	-17%	-9	?	-16%
CCCCc1ccc(C(=O)Nc2ccc3nc(N4CCN(CC)CC4)cc(C)c3c2)cc1	-11%	?	nt	?	-11%
COc1cccc([C@@H]2Oc3ccc(Br)cc3C(=O)[C@H]2OC(=O)Nc2cc(OC)c(OC)c(OC)c2)c1	-10%	-26%	-4	-12%	nt
CCOC(=O)c1c(N)sc(C(O)(C(F)(F)F)C(F)(F)F)c1-c1ccc(Cl)cc1	3%	25µM*[quencher]	-1	?	-15%
COc1ccc(C2=Nn3c(nnc3-c3ccccc3O)SC2)cc1OC	nt	nt	5	nt	nt
CCOc1ccc(NC(=O)CC2C(=O)N(c3ccc(C)cc3)C(=O)N2CCC2=CCCCC2)cc1 (configuration not stated)	-5%	?	nt	-3%	-29%
O=C1NN(c2cccc(Br)c2)C(=O)/C1=C/c1ccc(-c2cc([N+](=O)[O-])ccc2O)o1	?	4.5µM*[quencher]	7	2.8µM*	-8%
COc1ccc(CCn2c(O)cc3nn(-c4nc5ccccc5s4)c(=O)c-3c2C)cc1	-6%	?	-8	18µM*	?
Cc1ccc(C(Nc2ccccn2)c2ccc3cccnc3c2O)cc1 (configuration not stated)	9%	-24%	nt	?	-15%
CCOc1ccc(CN2CCc3nc(Nc4ccc5c(c4)OCCO5)ncc3C2)cc1	?	?	nt	?	-22%
COc1ccccc1C(=O)Nc1c[nH]c(=O)[nH]c1=O	nt	nt	1	nt	-7%
O=C(Nc1ccc(N=Nc2ccccc2)cc1)c1cccc(Cl)c1	1%	-9%	-2	3.2µM*	-10%
COc1ccc(-c2[nH]c(-c3ccccc3)nc2SCC(=O)Nc2nccs2)cc1	2%	-4%	7	-2%	-2%
c1ccc(N2CCN(c3nc4cc5c(cc4s3)OCO5)CC2)cc1	-4%	-18%	0	2.5µM*	-30%
Cn1cnnc1Sc1ccc(/C=C(\CCC(=O)O)c2nc3ccccc3s2)cc1[N+](=O)[O-]	4%	4%	1	5%	-13%
O=C(Nc1cccc(Cl)c1)c1ccc(F)c(S(=O)(=O)NCc2ccc3c(c2)OCO3)c1	?	16µM*[quencher]	3	-14%	-21%
CCN(CCCNC(=O)CCNC(=O)Cn1ccc2ccccc2c1=O)c1ccccc1	6%	-10%	1	-11%	2%
COc1ccc(OC)c(CNc2ncc(-c3ccc(Cl)cc3)n2C)c1	6%	-22%	nt	?	-15%
COc1ccc(OC)c2c1C(=O)c1ccccc1C2=O	?	-26%	-20	35µM*	32µM*
CC(=O)Nc1ccc(NC(=O)c2cc(-c3cc(C)cc(C)c3O)n[nH]2)cc1	nt	nt	-1	nt	-2%
CCOC(=O)c1sc(NC(=O)CSc2nnc(Cc3ccccc3)o2)c(C#N)c1C	?	?	7	28µM*	-22%
COc1ccc(C(=O)Nc2ccc(N3CCCC3)cc2)cc1	7%	16µM*[quencher]	0	7.9µM*	-18%

Bioassay records as filed in PubChem.
